Compound activity from PubChem BioAssay.
CYP2C19 activ – human CYP2C19 activators, primary screen, biochemical, luminescence | activation factor at 5 µM | recombinant CYP2C19, luciferin-H EGE luminescence; stronger effect = higher value; 0 = fully inhibited enzyme, 1 = untreated enzyme | Cytochrome P450 2C19 (Homo sapiens), P33261 | 96,000 tested, under 10 active;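 active = activation factor of at least 2 at 5 µM in the primary screen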
CYP2C9 act – human CYP2C9 activators, primary screen, biochemical, luminescence; recombinant CYP2C9, luciferin-H conversion; stronger effect = higher value; factor 1 = untreated enzyme, 0 = blocked; Cytochrome P450 2C9 (Homo sapiens), P11712; 96,000 compounds, 1.4% hits; activation factor at 5 µM; AID 1024, 2008;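 active = activation factor of 2 or more for CYP2C9 at a 5 µM dose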
DAT uptake mod – changed hDAT dopamine uptake under cocaine IC80, either direction, primary screen, cocaine antagonist project, cell-based, LLC-PK1 hDAT, [14C]-dopamine uptake, MLSMR; Sodium-dependent dopamine transporter (Homo sapiens), Q01959; LLC-PK1 hDAT cells, [14C]-dopamine uptake with cocaine IC80; actives deviate in either direction; 110,000 compounds, 1.3% hits; B-score at 10 µM;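 active = Z score or B-score, a plate-position-corrected score, falls beyond the plate's 99.7% confidence bounds, in either direction; inactive = both scores lie inside the 99.7% bounds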
Target sequence (Q01959 whole entry, looked up): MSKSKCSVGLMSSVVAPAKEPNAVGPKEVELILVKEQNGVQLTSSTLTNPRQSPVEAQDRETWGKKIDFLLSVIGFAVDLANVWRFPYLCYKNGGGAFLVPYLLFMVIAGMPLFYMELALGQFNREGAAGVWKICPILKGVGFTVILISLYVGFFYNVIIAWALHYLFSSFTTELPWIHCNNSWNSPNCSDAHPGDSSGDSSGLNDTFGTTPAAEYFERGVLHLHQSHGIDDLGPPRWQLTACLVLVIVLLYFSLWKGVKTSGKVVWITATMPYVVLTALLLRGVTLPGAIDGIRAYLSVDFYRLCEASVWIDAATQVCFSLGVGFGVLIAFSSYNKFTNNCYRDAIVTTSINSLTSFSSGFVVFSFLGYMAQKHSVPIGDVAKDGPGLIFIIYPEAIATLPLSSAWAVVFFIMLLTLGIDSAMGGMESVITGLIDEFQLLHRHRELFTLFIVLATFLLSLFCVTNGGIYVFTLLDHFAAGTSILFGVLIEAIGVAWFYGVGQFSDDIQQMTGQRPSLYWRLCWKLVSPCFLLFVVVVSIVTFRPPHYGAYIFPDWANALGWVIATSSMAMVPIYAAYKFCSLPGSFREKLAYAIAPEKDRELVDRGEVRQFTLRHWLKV
CYP2C19 inhib – blockers of cytochrome P450 2C19 activity – biochemical, luminescence, ADME assay, primary screen; P33261; CYP2C19 Supersomes, luciferin-H EGE luminescence, 30 min; inhibition, % at 5 µM; 96,000 compounds, 21% hits; AID 778, 2007;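 active = CYP2C19 inhibition above a set limit at 5 µM in the primary screen, cut at about 50% in these data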
CYP2C9 inhib – blockers of cytochrome P450 2C9 activity – biochemical, luminescence, ADME assay, primary screen; P11712; CYP2C9 Supersomes, luciferin-H conversion; inhibition, % at 5 µM; 96,000 compounds, 20% hits; AID 777, 2007;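 active = blocking of liver enzyme CYP2C9 beyond about 50% at 5 µM, limit read from the data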
D1 allo mod – D1 CRE-luciferase signal change, two-sided – cell-based, HEK293 D1, dopamine EC30, D1 allosteric modulator project, primary screen. D(1A) dopamine receptor (Homo sapiens), P21728. dopamine EC30 potentiation; actives deviate in either direction. B-score at 10 µM. 58,000 compounds, 5.9% hits. AID 641, 2007;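 active = luminescence count or its row- and column-corrected plate score outside the 99.7% band of the plate's sample wells, on either side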
Numbers stand for hits; . = inactive; / = no result given. A selection: hits, their analogues and other compounds. The true share with any hit is near 28%.

SMILES	CYP2C19 activ	CYP2C9 act	DAT uptake mod	CYP2C19 inhib	CYP2C9 inhib	D1 allo mod
CC(C)(C)n1ncc2c(=O)n(CC(=O)N3CCCc4ccccc43)cnc21	.	.	.	.	.	/
COCCNC(=O)c1c(N)n(-c2ccccc2)c2nc3ccccc3nc12	.	.	.	.	.	/
Cc1ccc(CNc2ccc3c(c2)ncn3C)cc1	.	.	.	62	.	.
CC1C(=O)O[C@@H]2C[C@@H](C)[C@@H]3CCC(=O)[C@@]3(C)[C@@H](O)[C@H]12 (some centres not stated)	/	/	.	/	/	/
COc1cc(C2N(c3ccc(F)cc3)C(=O)C3CCCN32)cc(OC)c1OC (configuration not stated)	.	.	.	.	.	.
Cc1ccc(C)c(SCC(=O)OCC(=O)Nc2ccc(S(=O)(=O)N3CCOCC3)cc2)c1	.	.	.	.	.	.
O=S(=O)(c1ccc2oc3ccccc3c2c1)N1CCOCC1	.	.	.	.	.	/
COc1cccc(NC(=O)C(=O)N/N=C/c2cc(C)n(-c3ccc(Cl)c(Cl)c3)c2C)c1	.	.	-4.76	57.1	.	/
CC(C)n1nnc2ccccc2c1=O	.	.	.	.	.	/
COc1ccc(CNC(=O)CSc2ncn[nH]2)cc1	.	.	.	65	.	.
CCOC(=O)Cc1csc(NS(=O)(=O)c2ccc3c4c(cccc24)C(=O)N3CC)n1	.	.	.	.	95	.
CCn1c(SCC(=O)Nc2ccc3c(c2)OCO3)nc2ccccc21	/	/	.	/	/	/
Cc1cc2cc(CNC(=O)NC3CCCCC3)ccc2[nH]1	.	.	.	76.5	.	.
O=C(NCCCN1CCOCC1)C(Sc1ccccc1)c1ccccc1 (configuration not stated)	.	.	.	.	.	/
Cc1ccccc1Oc1cccc(C(=O)/C(C#N)=C/N(C)C)c1	.	.	.	89.3	79.1	/
COC(=O)c1c(NC(=O)CSc2nnc(-c3cccnc3)n2Cc2ccco2)sc(C)c1C	.	.	.	83.5	85.3	.
CCOC(=O)C1=NN(c2ccc(Cl)cc2)C(c2ccccc2)CC1=O (configuration not stated)	/	/	.	/	/	/
C=CCN(CC=C)c1nc2ccccc2nc1C(C#N)C(=O)OC(C)C (configuration not stated)	/	/	.	/	/	/
C=CCC(CC=C)(NC(=O)c1ccccc1)c1ccccc1	.	.	.	.	.	/
O=C(NNC(=O)c1ccc(SCC2CCCO2)c([N+](=O)[O-])c1)c1ccc(F)cc1 (configuration not stated)	.	.	.	.	.	/
CC(C)(C)NC(=O)CSC(=Nc1ccc(F)cc1)NC#N	.	.	.	72.1	.	/
CCn1cc(Br)c(C(=O)Nc2ccc(Cl)cc2Cl)n1	.	.	.	74	.	/
COc1ccc(C(=O)CSc2nnc(-c3cc4ccccc4cc3O)n2Cc2ccco2)cc1	.	.	.	.	80.2	.
O=C(NCCNc1ccc([N+](=O)[O-])cc1C(F)(F)F)c1ccccc1F	.	.	.	91.5	.	/
O=C(C1CCN(S(=O)(=O)c2cccc3cccnc23)CC1)N1CCN(c2ccc(Cl)cc2)CC1	.	2.3	.	85	.	.
SMILES	CYP2C19 activ	CYP2C9 act	DAT uptake mod	CYP2C19 inhib	CYP2C9 inhib	D1 allo mod
O=C(NCCc1ccc(Cl)cc1)C1CCN(S(=O)(=O)c2cccs2)CC1	.	.	.	84	79	/
CCOc1nc(NC2CCCCC2)nc(NC(C)(C)C)n1	/	/	.	/	/	/
CC1CCCCN1c1nnc(NC(=O)Cn2c(=O)oc3ccccc32)s1 (configuration not stated)	.	.	.	.	57	/
Cc1noc(C)c1CSc1nc2ccccc2c(=O)n1-c1ccccc1	.	.	.	.	84	5.3
CCOC(=O)Cc1[nH]nc2c1C(c1cc(OC)ccc1OC)C(C#N)=C(N)O2 (configuration not stated)	.	.	.	.	.	/
O=C(Cn1cnc2c(oc3ccccc32)c1=O)NCC1CCCO1 (configuration not stated)	.	.	.	.	.	.
CC1(C)CC(=O)C2=C(C1)Nc1ccccc1NC2c1ccccn1 (configuration not stated)	.	.	.	.	.	.
N#Cc1cc(N)ccc1Sc1ccc(Cl)cc1	.	.	.	.	.	/
Cc1c(C(=O)NC(C)CN2CCCCC2)oc2ccccc12 (configuration not stated)	.	.	.	.	.	.
Cc1cc(N2CCN(c3ccccc3)CC2)nc(N)n1	/	/	.	/	/	/
COc1ccccc1N1CCN(C(=O)c2ccoc2C)CC1	.	.	.	73.9	.	.
C#CCOCCOCCOCCNc1nc(N2CCN(C(=O)Cn3cc(CCO)nn3)CC2)nc(N2CCN(C(=O)[C@H]([C@@H](C)O)n3cc(CCCCN)nn3)CC2)n1	/	/	.	/	/	/
COc1ccc(S(=O)(=O)N(C)CC(=O)NCCC2=CCCCC2)cc1C	.	.	.	88	.	/
COc1ccc(/C=N/NC(=O)CSc2nnc(CCCc3ccc(OC)c(C)c3)o2)cc1	.	.	.	77.7	83.9	/
COc1ccc(C(=O)COC(=O)[C@H](C)Nc2ccc(C(F)(F)F)cc2[N+](=O)[O-])c(OC)c1	.	.	.	.	.	/
CC(C)(C)C(=O)NC(=C(Cl)Cl)P(=O)(O)O	.	.	.	.	.	/
Cc1cc(C)c(S(C)(=O)=O)c(S(=O)c2ccc(Cl)cc2)n1 (configuration not stated)	.	.	.	.	57.6	/
CCCCNC(=O)c1onc(CSc2cc(C)ccc2C)c1C(=O)O	.	.	.	.	77.8	/
CCC(C)[C@H](NC(=O)OC(C)(C)C)C(=O)N/N=C/c1ccc2nccnc2c1 (some centres not stated)	.	.	.	.	54.8	/
COc1ccnc(Oc2ccccc2)c1C(=O)N/C=N/OCc1ccc(F)cc1Cl	.	.	.	66	56	/
CCCc1cc(=O)n2[nH]c(Cc3ccccc3)nc2n1	.	.	.	.	.	.
O=C(NCCn1cc(SCc2ccc(F)cc2)c2ccccc21)c1ccccc1F	/	/	.	/	/	/
COc1ccc(OCc2nnc3n2N=C(c2ccc(C)cc2)CS3)cc1	.	.	.	.	.	.
CC(C1CC1)N(C(=O)c1ccccc1O)c1ccccc1 (configuration not stated)	.	.	.	80	.	.
O=C(Nc1nc2ccccc2n1Cc1ccc(Cl)cc1)c1ccco1	.	.	.	.	.	.
